Screening data as filed in PubChem BioAssay.
The list is not random: actives were taken first. Their share in the collection is about 0.9%.
SNCA viab count – reduces viability of HEK-293 SNCA reporter cells; HEK-293-SNCA-luc viability, GF-AFC fluorescence, 24 h; Potency, µM (series often up to 57.1 µM), for inactives: at the highest dose activity change, negative = cytotoxicity, actives largely listed as cytotoxic; 0.12% of 150,000 active; AID 1671193;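 further: potency means the concentration at half of the fitted maximal effect; 0% = DMSO-treated cells and -100% = medium-only wells without cells; nearly all actives have a fitted effect of over 30% in size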
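HEK-293-SNCA-luc cells (1500/well) plated 24 h, then exposed 24 h to a dilution series; GF-AFC added 30 min at 37C, fluorescence 405/540 nm; normalised to medium-only and DMSO wells, Hill fit.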
GPT2 inh – blocks human glutamate pyruvate transaminase 2; Q8TD30; Recombinant GPT2, coupled pyruvate oxidase/HRP Amplex Red fluorescence; Potency, µM (doses to about 57.7 µM), inactives show at the highest dose activity change, negative = inhibition, actives largely listed as inhibitors; 0.25% of 100,000 active; AID 1671188; further: potency means the concentration at half of the fitted maximal effect; nearly all actives have a fitted effect of over 60% in size
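Fluorescence read-out: pyruvate from GPT2 turnover coupled to pyruvate oxidase, HRP and Amplex Red (0.2mM ThPP, 0.2U/mL PO and HRP, 50uM Amplex final). Substrates 250uM a-KG, 2mM L-alanine; enzyme 10ng/uL; 30 min RT.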
IP6K1 inh – inhibitors of human IP6K1; Q92551; IP6K1 kinase, ADP-Glo luminescence, 2 h; active compounds read low; activity change, % (series mostly up to about 58 µM); 0.81% of 140,000 active; AID 1645851; in the data active means activity change below about -25%
Target sequence (Q92551 whole entry, looked up): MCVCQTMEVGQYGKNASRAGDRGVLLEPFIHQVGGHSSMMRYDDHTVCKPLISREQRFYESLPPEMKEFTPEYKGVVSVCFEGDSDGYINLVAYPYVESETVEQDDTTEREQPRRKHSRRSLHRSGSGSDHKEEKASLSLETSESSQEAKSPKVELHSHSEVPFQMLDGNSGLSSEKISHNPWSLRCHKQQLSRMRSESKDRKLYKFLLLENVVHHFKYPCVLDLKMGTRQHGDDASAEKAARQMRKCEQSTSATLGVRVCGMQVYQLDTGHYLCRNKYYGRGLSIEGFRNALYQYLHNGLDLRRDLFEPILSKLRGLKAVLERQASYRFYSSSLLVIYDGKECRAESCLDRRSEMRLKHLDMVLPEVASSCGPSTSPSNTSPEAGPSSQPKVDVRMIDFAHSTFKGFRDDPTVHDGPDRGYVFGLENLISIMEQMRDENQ
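ADP-Glo luminescence measures ADP made by human IP6K1 during a 2 h RT reaction with ATP/IP6 (mix at 1.3 mM/130 uM); top library doses 57.5 and 19.1 uM final.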
SNCA expr inhib – inhibitors of alpha-synuclein (SNCA) gene expression | 0.17% of 140,000 active | Potency, µM (titrated, usually from 57.2 µM), inactives show top-dose activity change, negative = inhibition, most hits filed as inhibitors | AID 1671194 | HEK-293 SNCA-luciferase knock-in, luminescence, 24 h;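 further: potency means the concentration at half of the fitted maximal effect; plate controls were DMSO cells for no effect and cell-free wells for full effect; nearly all actives have a fitted effect of over 45% in size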
Numbers without * were called inactive; i = inactive; u = inconclusive; x = not tested or not shown; ! = not active in a repeat; [ ] = another dose, or the depositor's remark. Unless noted, the call rests on the fitted dose curve; in most records, active means well fitted curve in the direction sought with a large enough effect; inconclusive means small, poorly fitted or top-dose-only effect, or another doubt; inactive means no such curve, though single readings can be large; an effect the other way counts as inactive or inconclusive. Unless noted, on the % scale 0 is the no-effect control and ±100 the full control effect.

SMILES	SNCA viab count	GPT2 inh	IP6K1 inh	SNCA expr inhib
O=C(NCc1nnc2c(-c3nc(C4CC4)no3)cccn12)c1cc(F)ccc1Cl	5%	i	-7	-29%
O=C(Nc1ccc(S(=O)(=O)N(Cc2ccccc2)c2ccccc2)cc1)c1ccc(F)cc1	3%	x	-28*	20%
O=C(CCl)Nc1cccc(NC2=NS(=O)(=O)c3ccccc32)c1	30µM*	i	4	x
Cc1cc(-c2ccc(C)c(S(=O)(=O)NC3CCCCC3)c2)on1	-13%	x	-3	10%
Cc1ccc(C)c(N2CCN(c3nc4ccccc4c(=O)n3-c3ccccc3)CC2)c1	25%	x	-8	2.5µM*
COc1ccc(CCC(=O)N2CCC3(CC2)C(OC)CN3c2cccc(F)c2)cc1 (centres undefined)	0%	i	13	12%
C=CC(=O)Nc1cccc(Oc2nc(Nc3ccc(N4CCN(C)CC4)cc3)ncc2Cl)c1	3µM*!	-11%	37	9%
COc1ccccc1Nc1ccnc(N2CCC(C(=O)NC(C)C)CC2)n1	-9%[87.6 µM]	4%[88.5 µM]	24	-6%[87.6 µM]
Cc1ccc(F)cc1S(=O)(=O)N[C@@H]1CCN(Cc2ccc(OC(C)C)cc2)C1	9.5µM*	3%	-1	x
COc1cccc2nc(-c3cccs3)nc(NN3C(=O)C=C(C)C3=O)c12	30µM*!	-1%	-19	u
O=C(c1ccc(Cl)nc1)N1CCN(C(=O)c2nc3cccnc3n(CCc3ccccc3)c2=O)CC1	-1%	i	15	-5%
CC1=C[C@@H](CNC(=O)c2cnccn2)[C@H](C(C)C)C[C@H]1Cc1nc2ccc(C)cc2[nH]1	40µM*	-2%[88.5 µM]	0	-30%[87.6 µM]
COC(=O)[C@@H]1Cc2c([nH]c3ccccc23)[C@H]2C[C@@H](NC3CC3)C[C@@H](c3ccc(F)cc3)N21	u	-24%[88.5 µM]	-5	28µM*
CCN1CCN(Cc2ccc(NC(=O)c3ccc(C)c(NC(=O)c4cncc(-c5cccs5)c4)c3)cc2C(F)(F)F)CC1	u	-9%	-5	x
O=C(c1nc2sccn2c1-c1cccc(C(F)(F)F)c1)N1CCCCC1	-19%	i	11	17%
CCOC(=O)c1cccc(NS(=O)(=O)c2ccc(-c3coc(C)n3)cc2)c1	-3%	x	11	-8%
Cn1cc(CN2CCCN(S(=O)(=O)c3ccccc3)CCC(=O)NCC2)c2ccccc21	-19%	4%	9	-14%
O=C(NCC1CCCO1)c1cc(-c2ccccc2F)cc2c1OCCN2Cc1cccnc1 (centres undefined)	-22%	i	-15	-13%
NC(=O)C(=O)O	-2%	i	x	11%
COc1ccc(NC(=O)N2CCc3c(C(=O)NCCCN4CCCC4=O)cccc32)cc1	16%	0%	5	10µM*
N[C@@H](Cc1cc(I)c(Oc2ccc(O)c(I)c2)c(I)c1)C(=O)O	-27%	5%	-34*	x
C[C@@]1(C(=O)Nc2ccc(F)nc2)CCCN1c1nc(Nc2cc(C3CC3)[nH]n2)c2cccn2n1	1.9µM*!	1%	-2	-13%
CC(C)S(=O)(=O)c1oc(-c2ccc(F)cc2)nc1S(=O)(=O)c1ccccc1	2.5µM*	x	-2	u
CC(C)C(=O)N1CCCC1Cc1noc(Cc2ccccc2)n1 (centres undefined)	5%	i	14	20%
C=C1C(=O)[C@@]23C(CC[C@@H]1[C@H]2O)[C@@]12CO[C@]3(O)[C@@H](O)[C@@H]1C(C)(C)CC[C@@H]2O (some centres undefined)	30µM*	5%	-1	34µM*
SMILES	SNCA viab count	GPT2 inh	IP6K1 inh	SNCA expr inhib
O=C(NC1CCCN(c2ccc3nnc(C4CC4)n3n2)C1)c1ccccc1F (centres undefined)	x	x	15	x
COC(=O)c1ccc2c(c1)nc(NC(=O)c1ccccc1)n2CCCc1ccccc1	-8%	i	24	x
CCC(=O)Nc1ccc(C)cc1-c1nc2ccccc2n(CC(=O)c2ccc(C)cc2)c1=O	17%	x	24	28µM*
COc1ccccc1CNC[C@@H]1C=C(C)[C@H](Cc2nc3c(C)cccc3[nH]2)C[C@H]1C(C)C	35µM*	-9%[88.5 µM]	6	u
COc1ccc2c(c1)OC[C@@H]1CN(CCC#N)C(=O)CCN(C(=O)C3CCCC3)[C@H]21	x	x	-6	x
Cc1ccc(NC(=O)c2ccc(N(Cc3ccccc3)S(C)(=O)=O)cc2)cc1	2.8µM*	x	-8	21%
CC(C)(O)Cn1c(NC(=O)c2ccc(-c3cn[nH]c3)s2)nc2cc(CN3CCOCC3)ccc21	u	i	x	3.4µM*
